Screening data as filed in PubChem BioAssay.
The entries come from a sample that favours hits as a whole.
STK33 kin inh – blocks human STK33 kinase activity. hit rate 0.44% among 27,000. Q9BYT3. inhibition, % at 12.5 µM. ADP-Glo luminescence, MBP substrate; in the data active = inhibition above about 20%
Target sequence (Q9BYT3 whole entry, looked up): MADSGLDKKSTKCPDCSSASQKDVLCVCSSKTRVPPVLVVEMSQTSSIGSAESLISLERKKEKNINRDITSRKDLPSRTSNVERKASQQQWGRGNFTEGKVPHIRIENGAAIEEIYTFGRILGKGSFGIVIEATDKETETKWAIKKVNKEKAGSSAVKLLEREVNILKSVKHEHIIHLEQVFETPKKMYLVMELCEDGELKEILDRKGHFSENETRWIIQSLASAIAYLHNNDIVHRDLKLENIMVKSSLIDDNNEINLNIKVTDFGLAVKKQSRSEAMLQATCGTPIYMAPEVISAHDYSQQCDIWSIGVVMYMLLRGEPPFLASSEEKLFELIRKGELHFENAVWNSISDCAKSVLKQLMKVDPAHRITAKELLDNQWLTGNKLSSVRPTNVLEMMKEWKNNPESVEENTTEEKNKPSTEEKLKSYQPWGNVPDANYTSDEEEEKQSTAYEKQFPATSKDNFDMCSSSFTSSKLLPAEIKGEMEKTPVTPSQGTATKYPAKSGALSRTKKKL
PD-1 reverse act – activators reversing PD-1 mediated T-cell inhibition. 29,000 tested, under 10 active. primary human CD4 T cells, PD-L1 beads, CellTiter-Glo 96 h. activation, % (concentration not given with the values); call rule not given here;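 also: 0% = median vehicle wells and 100% = positive control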
NOMO-1 viab – STK33 inhibitor candidate reducing NOMO-1 cell viability; NOMO-1 AML viability, CellTiter-Glo luminescence, 72 h; inhibition, % (test concentration not listed); hit rate 7.5% among 37,000; in the data active = inhibition above about 80%
An asterisk follows results filed as active; / = not tested or not shown.

SMILES	STK33 kin inh	PD-1 reverse act	NOMO-1 viab
C=CCN1CCc2cccc3c2[C@H]1Cc1ccc(O)c(O)c1-3	3	/	114*
O=C(c1ccccc1)N1CC2CC(C1)c1cccc(=O)n1C2 (stereo unspecified)	/	-1	16
O=C1CCCC2C3CC(CN12)[C@@H]1CCCCN1C3 (stereo partly specified)	1	/	-23
Cc1ccc(C(C)C)cc1OP1(=O)COc2ccccc2OC1	/	0	32
CCOC(=O)C1=C(N)Oc2c(c(=O)oc3ccccc23)C12C(=O)N(CC(=O)OC)c1ccccc12 (stereo unspecified)	/	0	6
CC(C)N1C(=O)c2ccccc2NS1(=O)=O	2	/	3
COc1cc2c(cc1-c1cc3cc4ccoc4cc3oc1=O)OCO2	0	/	5
Cc1ccc(S(=O)(=O)N2CCCCC2)cc1C(=O)Oc1cccc2cccnc12	/	1	116*
O=C1CC=C2C3CC4N(CCC45c4ccccc4N1C25)C/C3=C/CO (stereo unspecified)	3	1	7
C[CH2][Hg][S]c1ccccc1C(=O)O	3	/	111*
O=c1c2ccccc2[nH]c(=S)n1-c1cc(C(F)(F)F)cc(C(F)(F)F)c1	/	-1	4
C/C=C\C(C)=C\[C@H](C)C(=O)C[C@H](O)CC1CC(=O)NC(=O)C1	-8	0	77
O=C(O)CP(=S)(c1ccccc1)c1ccccc1	/	-1	-14
COC(=O)CC1=C(C(=O)OC)C2(C(=O)Nc3ccccc32)C(C(=O)OC)=C(N)O1 (stereo unspecified)	/	-1	16
NCC(CS(=O)(=O)O)c1ccc(Cl)cc1 (stereo unspecified)	1	/	-5
N#CC(C#N)=Cc1ccc(O)c(O)c1	0	-1	36
CC(C)C12CN3CCN(CC(C3)/C1=N/N)C2	2	7	-10
N[C@@H](Cc1ccc(N(CCCl)CCCl)cc1)C(=O)O	0	/	111*
COc1cc2c(c(OC)c1OC)-c1cc3c(cc1[C@H](OC(C)=O)[C@H]1COC(=O)[C@@H]1C2)OCO3	-3	-9	107*
CO[C@H]1[C@H](O)[C@H](O[C@H]2CC[C@]3(C)C4CC[C@]5(C)[C@H](C6=CC(=O)OC6)CC[C@]5(O)C4CC[C@@H]3C2)O[C@@H](C)[C@@H]1O (stereo partly specified)	-1	-35	123*
c1ccc2nc(N3CCNCC3)ccc2c1	0	/	8
CCN1C[C@]2(C)CC[C@H](O)[C@@]34C2[C@H](OC)C([C@@H]13)[C@@]1(O)C[C@H](OC)[C@H]2C[C@@H]4[C@@H]1[C@H]2O	-2	-9	107*
CCOCN(C(=O)CCl)c1c(C)cccc1CC	1	/	109*
COc1ccc2c3c1O[C@H]1[C@@H](O)C=C[C@H]4C(C2)N(C)CCC341 (stereo partly specified)	4	/	/
CC[C@]12C=CCN3CC[C@@]4(c5ccc(OC)cc5N(C)[C@H]4[C@@](O)(C(=O)OC)[C@@H]1OC(C)=O)[C@@H]32	0	-1	19
SMILES	STK33 kin inh	PD-1 reverse act	NOMO-1 viab
CNc1ccccc1C(=O)O	0	/	2
CCCN[C@@H]1CCc2c(OC)cccc2[C@@H]1C	1	/	8
Nc1ncnc2nc(SCc3nc4ccc(I)cc4c(=O)n3-c3ccccc3)[nH]c12	-1	0	3
CC(C)(C)c1cc(C=C(C#N)C#N)cc(C(C)(C)C)c1O	13	-34	97*
CC(C)c1cc2c(cc1O)[C@@]1(C)CCCC(C)(C)[C@@H]1CC2O (stereo partly specified)	-4	-1	94*
CCNC(=O)[C@H]1O[C@@H](n2cnc3c(N)ncnc32)C(O)[C@H]1O (stereo partly specified)	3	8	1
COc1cc(C(=O)O[C@H]2[C@@H]3C=CO[C@@H](O[C@@H]4O[C@H](CO)[C@@H](O)[C@H](O)[C@H]4O)[C@@H]3[C@@]3(CO)O[C@@H]23)ccc1O	3	3	-14
O=C1NC(=O)N(c2ccccc2)C(=O)/C1=C/c1ccco1	/	-3	136*
C=CCN1CC[C@]23c4c5ccc(O)c4O[C@H]2C(=O)CC[C@@]3(O)[C@H]1C5	-1	5	-3
